Experimental data taken from PubChem BioAssay AID1508600 (Functional Genomics Laboratory (NCATS/FGL), 2020).
Among all 53,000 sequences or so, about 3,700 (7%) were called active. This is one part of a sample in which actives are shown more often than they occur. A number with no mark means an inactive call.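 Rule for the calls: active = gene knockdowns whose robust z-score for IL-1 alpha signal is at least 2 or at most -2, so actives lie on both sides; inactive = the rest.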

Assay: Components of the Cytosolic LPS Sensing Pathway: Gene Identification via Genome-wide siRNA Screen;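 note: robust z of the log signal after scaling to non-targeting control siRNA wells of the plate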
Settings: RAW264.7 macrophages, IL-1a HTRF, actives lie on both sides, screened at 100 nM (by protocol), cells primed 5 h with Pam3CSK4 first
Outline: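 IL-1a HTRF of supernatants after 24 hour LipidA transfection of Pam3CSK4-primed (5 hours) RAW264.7 cells, 48h post-siRNA transfection (100 nM). Scores: percent of plate negative-control median, then log-based robust z-score.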

Row | Sequence | z-score
1 | GGUGGUGGAAUGCUAAAAATT against Gys1 | 2.29 (active)
2 | GCUUAUUGAACUAUUGUUGTT against Trpc4 | 3.72 (active)
3 | GGAUUAAAGGCCAUAAGGATT against Zfp747 | -0.813
4 | CCUGUUUCUGACCUAAUACTT against Syn1 | -0.088
5 | GGUGAAGCCAGUUUCUUUATT against Traf3ip2 | 0.107
6 | GGGAGGUGCAGAUAGGAUUTT against Csrp1 | 0.912
7 | CGCUGAAAUGGUGAAUAAATT against Recql | -0.0529
8 | GGAAAACAAGGAACAUGCGTT against Scgb1b2 | 0.138
9 | GGGUUUGACAGAGAGAAGATT against Atp5g2 | -0.581
10 | GGAUAUGAAACACCAGAUCTT against Naip2 | -1.89
11 | GGAUUUGACCGGCUAAUACTT against Snrnp40 | -0.776
12 | GGAGAACUUCAACAAUGUCTT against Tesc | 0.46
13 | GCAUUCGAAGCUCUUCUAATT against 4930474M22Rik | -1.89
14 | GGAGAGCCUUAUUCAUCGCTT against H2-DMb2 | -0.0566
15 | GUGUUCAGGAAGCUGGCAGTT against Klra19 | 1.98
16 | GCACAGGUUCAAGUGGAACTT against Prnd | -1.41
17 | CGCAAAGUGGACAAACGUATT against Kcne3 | 0.0218
18 | GAGCUUCUGGCUGAGAUAATT against Espn | -0.388
19 | GAUGGUCAUCCUUCCUUUATT against Olfr341 | -0.737
20 | GGUCUUUGUUAAGAAUCCUTT against Myo1f | -0.496
21 | GCCCUUACUUAGGUCUAGGTT against Kctd12 | -0.522
22 | CCUCAAGAUAAACCGACAATT against Bard1 | 0.388
23 | CCAGAUUGUCACUUGCUACTT against Skint3 | 1.25

Row | Sequence | z-score
24 | GCAACUGGUGAUAAGGUGUTT against Flywch1 | 0.486
25 | UUGUCAUUCACUUGAUGAATT against H2bu2 | 0.238
26 | GGUACAAGAUAUUGUGAAATT against Fgd3 | 0.0612
27 | GGAGCUGUAAAGGCUACAATT against Sulf2 | 4.14 (active)
28 | GGACUACCACAGCCUCUUCTT against Pxn | 0.173
29 | GGAGCGCGUGAAACUGUCUTT against Fbxw4 | -0.752
30 | CCUGCUCAACGGAGACCAUTT against Hmx3 | 3.47 (active)
31 | CGGCUUAUGAGUUAAAGACTT against Rad51b | -1.03
32 | GGAGGCAGCAGUUAUUGUGTT against Ly6a | -0.486
33 | GAACUCUUCCAGUGGAAGUTT against Dctpp1 | -1.5
34 | GGGUUAGGCCAGUUCUGAUTT against Reg3d | -2.08 (active)
35 | GGAUGGAGAGAACUACUUATT against Gltpd2 | 0.999
36 | GGAUACUCCUCUGAGUAGUTT against Mtmr11 | -0.469
37 | GGAGAAGGAUGAAGACGGATT against Map1lc3a | 0.397
38 | GGUAGAGCUAAGUAAAGAGTT against Pwp1 | -0.977
39 | CCUCGAAACUCAUUUCCAGTT against Prkch | -0.603
40 | CCAAAUGUAACUGGUGUAATT against Aif1l | -0.69
41 | GCAGAUAAUUUUAACCCUCTT against Inpp5b | 0.641
42 | GGUAGAAACUGACCACAUATT against Aifm1 | 0.917
43 | GGAGAAUGAACAGACAGAGTT against Slc39a14 | -2.06 (active)
44 | UGAGGAGAGUUUCCGAGUGTT against H2-Q6 | -0.0985
45 | GCCAUAUCAACCGUAUUGGTT against Lzts3 | -2.58 (active)
46 | CGUUAAAUGGCAGUACAGATT against Qk | 0.388

Row | Sequence | z-score
47 | GGGAGGAAGUGGAAGUUCUTT against Tsc22d1 | 0.488
48 | GCAACAAUAUUGCUCUAGATT against Galntl6 | -0.452
49 | GGUCCAAGAGAAAUGUGUATT against Hacd4 | -2.55 (active)
50 | CCUAUCUUGUCCGGUUUACTT against Cyb5rl | 3.99 (active)
51 | GCUGCCUCAUUUCUGGAUGTT against Klk11 | 1.1
52 | GCACUGUAUUCUUGAGCACTT against 1700020L24Rik | 2.06 (active)
53 | CGUGAGCACAAAAAUAUUGTT against Fchsd2 | -0.251
54 | GGGAAAAUAUCAAGUGUAGTT against Tmem60 | 0.567
55 | CCCAUUCACUCAUCACAUGTT against F630003A18Rik | -1.4
56 | GGUAGAUCAGUAAUAGUUATT against Glrb | 0.837
57 | GGUGGUUACACAAGGAACATT against Phgdh | -0.314
58 | GCACCUAGUUAAUGCUGCCTT against C2cd2 | -2.15 (active)
59 | GGAUGAUGACUUCCUAGGGTT against Cpne7 | -0.622
60 | GGGCUCACUCUGUCUCUACTT against Rpp25l | -0.378
61 | GCUGGAAAUGACACUGCCUTT against C1qtnf7 | 1.45
62 | GCUGUGCAAGCAAUAUCUATT against Hnrnpm | 0.423
63 | GCCAGCCUAAAAAAGAUACTT against Eef1g | 0.254
64 | GGAAAGUGUUUUCUCAUGATT against Klf9 | -0.23
65 | GCUAAAACCCGUUACUUCCTT against Gsta4 | 0.669
66 | GGCUUCAGCUAUUGGGCAATT against Vsig1 | 2.19 (active)
67 | CCCUAAGUAUAGGAUCGGATT against Macroh2a1 | -1.07
68 | GCGAGAGUCACAAAGUGCATT against Rcc1l | 1.35
69 | CCGAUUUAACUGAAUUUGCTT against Acaa2 | 0.342
